Some test systems named below: NCI-H23 lung; NCI-H322M lung; HOP-62 NSCLC; NCI-H460 lung; HOP-92 NSCLC; NCI-H522 lung; A549/ATCC NSCLC; 786-0 renal; COLO 205 colon; DU-145 prostate; K-562 leukemia; MALME-3M melanoma; MDA-MB-231 breast; RXF 393 renal; SF-268 CNS; SF-295 CNS; SF-539 CNS; UACC-257 melanoma; M14 melanoma; HCT-15 colon.
What all share (assay): NCI-60 one-dose screen, 48 h (100 = growth as untreated, 0 = no growth, -100 = all killed)
What all share (details): 10 µM unless noted

Consider eight compounds from PubChem BioAssay (NCI).

This is part of a sample that, as a whole, favours compounds with a hit. Of some 83,000 tested, about 20% had one in any assay.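 Treatment: one concentration, 48 hours, 96-well format. Scoring: percent growth, with anything below 10 considered active.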 Unmarked numbers belong to inactive results. Activity calls are given as the source filed them.

On to `O=c1c2cc(F)ccc2sc2c(NCCCNCCO)nc3ccc(Cl)cc3c12`, for which the growth in the test on NCI-H23 lung is 81.6%; in the test on NCI-H322M lung it was 79.2%; with HOP-62 NSCLC it was 61%; with NCI-H460 lung, -53.8% (active); with HOP-92 NSCLC, 36.8%; in the test with NCI-H522 lung, 49.1%. Moreover, the growth in the test on A549/ATCC NSCLC was 57.7%; with 786-0 renal, 58.8%; in the test on COLO 205 colon, 3.05% (active); with DU-145 prostate, 37.7%; with K-562 leukemia it was -25.8% (active); in the test with MALME-3M melanoma it was 106%. The growth was 22.5% in the test with MDA-MB-231 breast; 61.1% in the test on RXF 393 renal; 47.9% with SF-268 CNS; 91.3% with SF-295 CNS; 84.8% in the test on SF-539 CNS; 97.9% in the test on UACC-257 melanoma. The growth is 33.4% with M14 melanoma and 51.2% with HCT-15 colon.

In the case of `O=C(Nc1ccccc1O)c1ccc(Oc2cccc(C(=O)Nc3ccccc3O)c2)cc1`, the growth in the test with NCI-H23 lung was 25.5%; with NCI-H322M lung, 25.9%; in the test on HOP-62 NSCLC, 6.43% (active); in the test on NCI-H460 lung, 1.59% (active); with HOP-92 NSCLC, 31.4%; with NCI-H522 lung, -16% (active). Also, the growth is 7.58% (active) in the test on A549/ATCC NSCLC; 3.76% (active) with 786-0 renal; 93.4% with COLO 205 colon; 12.1% with DU-145 prostate; -29.1% (active) with K-562 leukemia; 13.6% in the test on MALME-3M melanoma. Besides, the growth in the test with MDA-MB-231 breast is 32%; in the test with RXF 393 renal, 26.6%; with SF-268 CNS, 0.105% (active); in the test on SF-295 CNS, -28.5% (active); in the test on SF-539 CNS, 7.4% (active); in the test with UACC-257 melanoma, 10.4%. The growth is -44.5% (active) in the test on M14 melanoma and 32.2% with HCT-15 colon.

As for `O=C(Nc1ccc(Cl)cc1)N1CCN(c2ccc3nncn3n2)CC1`, the growth with NCI-H23 lung is 77.2%; in the test on NCI-H322M lung, 29.8%; in the test with HOP-62 NSCLC, -11.4% (active); with NCI-H460 lung it was -27.3% (active); with HOP-92 NSCLC, -21.8% (active); with NCI-H522 lung it was -45.1% (active). In addition, the growth in the test on A549/ATCC NSCLC is -12% (active); in the test on 786-0 renal it was -85.9% (active); with COLO 205 colon, -81.2% (active); in the test with DU-145 prostate, 36%; in the test on K-562 leukemia, -61.1% (active); with MALME-3M melanoma, -86.8% (active). The growth was -55.5% (active) in the test on MDA-MB-231 breast; -81.2% (active) with RXF 393 renal; -48.1% (active) in the test with SF-268 CNS; -87.2% (active) with SF-295 CNS; -86.7% (active) in the test on SF-539 CNS; -68.9% (active) in the test on UACC-257 melanoma. Besides, the results for the growth with M14 melanoma and in the test on HCT-15 colon were -87.1% (active) and 0.448% (active), respectively.

Regarding `COc1cc(/C=C2\CCC/C(=C\c3cc(CN4CCOCC4)c(O)c(OC)c3)C2=O)cc(CN2CCOCC2)c1O`, the growth in the test with NCI-H23 lung was 21.4%; with NCI-H322M lung, 46.4%; with HOP-62 NSCLC, 46.6%; in the test on NCI-H460 lung, 11.6%; in the test on HOP-92 NSCLC, 36.8%; with NCI-H522 lung it was 34.4%. Besides, the growth with A549/ATCC NSCLC was 35.8%; in the test on 786-0 renal it was 57.8%; in the test with COLO 205 colon, 45.2%; in the test with DU-145 prostate, 14.9%; in the test with K-562 leukemia, 15.3%; with MALME-3M melanoma, 46.3%. Further, the growth in the test on MDA-MB-231 breast is 26.2%; with RXF 393 renal, 6.08% (active); with SF-268 CNS, 42.3%; in the test on SF-295 CNS, 59.6%; in the test with SF-539 CNS it was 32%; in the test on UACC-257 melanoma, 64.7%. Moreover, the growth in the test on M14 melanoma is 36.7%; with HCT-15 colon it was 21.9%.

Consider `S=C1CCCC(=S)N1`, for which the growth was 101% with NCI-H23 lung; 107% with NCI-H322M lung; 88% in the test on HOP-62 NSCLC; 106% with NCI-H460 lung; 105% with HOP-92 NSCLC; 96.6% in the test with NCI-H522 lung. Moreover, the growth is 98.3% in the test with A549/ATCC NSCLC; 107% with 786-0 renal; 115% in the test with COLO 205 colon; 111% in the test with DU-145 prostate; 104% with K-562 leukemia; 106% with MALME-3M melanoma. Besides, the growth in the test with MDA-MB-231 breast is 113%; with RXF 393 renal, 104%; in the test with SF-268 CNS it was 99.1%; with SF-295 CNS, 104%; with SF-539 CNS it was 100%; in the test with UACC-257 melanoma, 94.6%. Further, the values for the growth in the test on M14 melanoma and with HCT-15 colon were 105% and 101%, respectively.

As to `CN1CCN(Cc2ccc(NC(=O)c3[nH]ncc3Nc3cc(OC4CCCC4)ncn3)cc2)CC1`, the growth in the test on NCI-H23 lung was 45.8%; in the test on NCI-H322M lung it was 45.9%; in the test on HOP-62 NSCLC, 55.4%; in the test on NCI-H460 lung, 22.2%; with HOP-92 NSCLC, 14.9%; in the test with NCI-H522 lung it was 26.2%. In addition, the growth with A549/ATCC NSCLC is 8.79% (active); in the test on 786-0 renal, 20.9%; in the test on COLO 205 colon it was 7.6% (active); in the test with DU-145 prostate, 37.9%; with K-562 leukemia, 1.53% (active); in the test with MALME-3M melanoma, 65.4%. For the same compound, the growth with MDA-MB-231 breast was 23.8%; in the test on RXF 393 renal it was -0.487% (active); in the test with SF-268 CNS it was 40.7%; in the test with SF-295 CNS it was 45.9%; with SF-539 CNS, 30.3%; in the test on UACC-257 melanoma it was 48.1%. Also, the growth with M14 melanoma was 19.9%; in the test with HCT-15 colon, 12.9%.

In the case of `CCOC(=O)c1sc(-c2ccc(OS(=O)(=O)c3ccc(Br)s3)c(C=O)c2)nc1C`, the growth with NCI-H23 lung was 11.9%; in the test on NCI-H322M lung it was 83.8%; in the test with HOP-62 NSCLC, 19.6%; with NCI-H460 lung, 77.6%; in the test with HOP-92 NSCLC it was 26.5%; in the test on NCI-H522 lung, -5.7% (active). The growth in the test on A549/ATCC NSCLC was 76.1%; in the test with 786-0 renal, 9.63% (active); in the test on COLO 205 colon it was 84.8%; with DU-145 prostate, 21.2%; with K-562 leukemia, 9.45% (active); in the test on MALME-3M melanoma, 13.2%. Besides, the growth was 4.99% (active) with MDA-MB-231 breast; 51.7% with RXF 393 renal; 16.4% in the test on SF-268 CNS; 32.8% in the test with SF-295 CNS; -5.53% (active) with SF-539 CNS; 28.8% in the test with UACC-257 melanoma. The growth was 1.87% (active) with M14 melanoma and 1.83% (active) with HCT-15 colon.

With `Cc1ccc(Cc2cnc(NC(=O)CN3C(=O)/C(=C\c4ccccc4)SC3=S)s2)cc1`, the growth is 103% with NCI-H23 lung; 109% in the test on NCI-H322M lung; 109% in the test on HOP-62 NSCLC; 103% in the test on NCI-H460 lung; 113% with HOP-92 NSCLC; 94.7% in the test with NCI-H522 lung. For the same compound, the growth in the test on A549/ATCC NSCLC was 103%; in the test on 786-0 renal, 105%; in the test with COLO 205 colon, 116%; in the test on DU-145 prostate, 111%; with K-562 leukemia it was 101%; with MALME-3M melanoma, 104%. The growth with MDA-MB-231 breast is 108%; in the test on RXF 393 renal, 113%; in the test on SF-268 CNS, 101%; in the test with SF-295 CNS, 101%; in the test on SF-539 CNS, 100%; in the test on UACC-257 melanoma it was 107%. The figures for the growth in the test with M14 melanoma and in the test with HCT-15 colon were 107% and 103%, respectively.
